Results as given in PubChem BioAssay (NCI).
Compounds without any hit were thinned out: in the full panel of roughly 83,000, 20% have a hit.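 Percent growth is the endpoint: 0 to 100 indicates growth inhibition (40 means 60% inhibition), 0 means no net growth, and negative values indicate cell death.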 Activity calls are given as the source filed them. The calls were made as follows: active = growth percent below 10; inactive = the rest.

Assays:
Assay in all cases: NCI-60 one-dose screen, 48 h (100 = growth as untreated, 0 = no growth, -100 = all killed)
[1] = test system: EKVX NSCLC; conditions: 10 µM unless noted
[2] = test system: SN12C renal; conditions: 10 µM unless noted
[3] = test system: UO-31 renal; conditions: 10 µM unless noted
[4] = test system: TK-10 renal; conditions: 10 µM unless noted
[5] = test system: ACHN renal; conditions: 10 µM unless noted
[6] = test system: CAKI-1 renal; conditions: 10 µM
[7] = test system: A498 renal; conditions: 10 µM unless noted
[8] = test system: CCRF-CEM leukemia; conditions: 10 µM unless noted
[9] = test system: MOLT-4 leukemia; conditions: 10 µM unless noted

Measured: growth

Clc1ccc(-c2csc(N/N=C/c3nc4ccccc4n3C3CC3)n2)cc1
inactive: [1] 92.2% | [2] 104% | [3] 84.3% | [4] 85.6% | [5] 104% | [6] 89.7% | [7] 108% | [8] 93.7% | [9] 98.2%

CNC(=O)c1cc(Oc2ccc3nc(NC(=O)c4ccc(CN5CCCN(C)CC5)c(C(F)(F)F)c4)sc3c2)ccn1
active: [3] 4.18% | [5] 4.16% | [8] 8.38% | [9] -35.2%
inactive: [1] 40.1% | [2] 54.9% | [4] 47.9% | [6] 14.6% | [7] 66.2%

N#C/C(=C\c1ccc2ccccc2c1)C(=O)Nc1sc2c(c1C#N)CCC2
inactive: [1] 94.8% | [2] 95.5% | [3] 78.2% | [4] 108% | [5] 104% | [6] 88.2% | [7] 93.9% | [8] 103% | [9] 101%

COc1cc2oc(-c3cccc(NC(=O)c4cc(NC(=O)[C@H](C)NC(=O)OC(C)(C)C)ccc4C)c3)cc(=O)c2c(OC)c1OC
inactive: [1] 85.4% | [2] 69.5% | [3] 36.3% | [4] 89.1% | [5] 61.9% | [6] 53% | [7] 61.9% | [8] 62.4% | [9] 51.5%

O=C(/C=C/Nc1ccc(S(=O)(=O)O)cc1)c1ccc(F)cc1
inactive: [1] 107% | [2] 105% | [3] 91.8% | [4] 97.2% | [5] 101% | [6] 90.4% | [7] 93% | [8] 98.5% | [9] 102%

CSc1nccc(-c2c(-c3ccc(F)c(OCc4ccc(F)cc4)c3)nc3sccn23)n1
inactive: [1] 89.8% | [2] 74% | [3] 53.7% | [4] 70% | [5] 43.8% | [6] 68% | [7] 46.5% | [8] 81.8% | [9] 45.1%

COc1ccc(S(=O)(=O)n2cc(C=O)c3ccccc32)c(OC)c1
inactive: [1] 91.4% | [2] 85.2% | [3] 52.4% | [4] 106% | [5] 85.6% | [6] 52.5% | [7] 92.4% | [8] 33.5% | [9] 29.2%

CCN1C(=O)N(CC)C2C1NN=C1SC(c3ccccc3)=CC(=O)N12 (configuration not stated)
inactive: [1] 45.6% | [2] 36.7% | [3] 43.3% | [4] 62.8% | [5] 45.2% | [6] 37.5% | [8] 13.2% | [9] 18.2%
active: [7] -7.16%

CCOC(=O)Nc1ccc(-c2nc(-c3cccc(O)c3)c(-c3ccnc(Br)c3)[nH]2)cc1
inactive: [1] 44.2% | [2] 44.7% | [3] 31.3% | [4] 41.9% | [5] 36.5% | [6] 27.3% | [7] 49.4% | [8] 22.9%
active: [9] 2.17%

Cc1ccc(NC(=O)c2cccc(CN3CCN(C)CC3)c2)cc1Oc1ccc(-c2[nH]nc3ncnc(N)c23)cc1
inactive: [1] 97.5% | [2] 80% | [3] 93.3% | [4] 93.5% | [5] 92.6% | [6] 59.3% | [7] 89.2% | [8] 47%
active: [9] 0.353%

CCN(CC)c1ccc2cc(C(=O)NCCOCCOCCOCCn3cc(CCC(=O)Nc4ccc(C(=O)c5ccc(NC(=O)OC(C)(C)C)cc5)cc4)nn3)c(=O)oc2c1
inactive: [1] 73.5% | [2] 68.7% | [3] 62.5% | [4] 95.6% | [5] 84.1% | [6] 25.7% | [7] 84.8% | [8] 19% | [9] 21.4%

CS(=O)(=O)c1ccc2c(c1)c1c(n2S(=O)(=O)c2ccc(Cl)cc2)CCCC1
inactive: [1] 48% | [2] 33.1% | [3] 37.8% | [4] 65.7% | [5] 46.9% | [6] 29.3% | [8] 27.3% | [9] 24.4%
active: [7] -11.2%

CS(=O)c1nccc(-c2c(-c3ccc(F)c(OCc4ccccc4)c3)nc3sccn23)n1 (configuration not stated)
inactive: [1] 83% | [2] 97.4% | [3] 94.9% | [4] 106% | [5] 82.6% | [6] 89.3% | [7] 94.2% | [8] 76.4% | [9] 32.2%

CCOC(=O)c1c(NC(=O)c2cccc(C(F)(F)F)c2)sc2c(CN3CCN(C)CC3)c(O)ccc12
active: [2] -83.7% | [3] -95% | [4] -52.7% | [5] -98.8% | [6] -73.9% | [8] -23.8% | [9] -27.8%
inactive: [1] 70.4% | [7] 77.5%

C(=C(\C1=NCCN1)n1cnc2ccccc21)/c1ccc2ccccc2c1
inactive: [1] 73.2% | [2] 73.3% | [3] 68% | [4] 77.8% | [5] 72.9% | [6] 53.3% | [8] 63.5% | [9] 67%

COc1ccc(-c2nc3cc(Cl)c(Cl)cc3n2CC(=O)N=Nc2c(O)[nH]c3ccc(Cl)cc23)cc1
inactive: [1] 25.7% | [2] 23.2% | [4] 60.9% | [6] 13.6% | [8] 37.4% | [9] 34.5%
active: [3] 8.66% | [5] -33.8%

CC1CCc2c(sc3nc(SCC(=O)N/N=C/c4cccc(O)c4O)n(-c4ccccc4)c(=O)c23)C1 (configuration not stated)
inactive: [1] 85.6% | [2] 84% | [3] 73.2% | [4] 116% | [5] 71.9% | [6] 76.3% | [8] 91.9% | [9] 85%

CCOC(=O)/C(F)=C/C1CC1CCc1cccc(C(F)(F)F)c1 (configuration not stated)
inactive: [1] 101% | [2] 104% | [3] 90.4% | [4] 99.5% | [5] 100% | [6] 89.4% | [7] 93.7% | [9] 104%

COc1ccc(-c2nc3cc(Cl)c(Cl)cc3n2CC(=O)N=Nc2c(O)[nH]c3ccccc23)cc1
inactive: [1] 72.4% | [2] 38.4% | [3] 76.9% | [4] 95.7% | [5] 50.8% | [6] 56.5% | [8] 39.9% | [9] 47.4%

CN1CCN(c2ccc3c(c2)nc(NNC(=O)c2ccncn2)c2cccn23)CC1
inactive: [1] 22.4% | [2] 29.1% | [3] 13% | [4] 43.1% | [5] 12.5% | [8] 15.3% | [9] 10.4%
active: [6] 6.41%

CCc1ccc(NC(=O)N[C@@H](Cc2cccc(F)c2)C(=O)N[C@@H]2C(=O)N3CCC[C@H]3C(=O)N3CCCC[C@H]3C(=O)N[C@@H](CO)C(=O)N3C[C@H](C)C[C@H]3C(=O)O[C@H]2C)c(F)c1
inactive: [1] 34% | [2] 20.3% | [3] 29.4% | [4] 61.1% | [5] 32.2% | [6] 17.5% | [8] 37.7% | [9] 39.3%

CC1(COc2ccc3ncc(C#Cc4cncc(C(=O)Nc5cc(C(C)(C)C)on5)c4)n3n2)COC1
inactive: [1] 41.5% | [2] 30.4% | [3] 26.9% | [4] 91.6% | [5] 30.6% | [6] 35.4% | [8] 39.5% | [9] 45.6%

COc1ccccc1/C=C/C(=O)c1nnn(-c2ccc(C(=O)O)cc2)c1C
inactive: [1] 87.2% | [2] 84.1% | [3] 87.6% | [4] 117% | [5] 94% | [6] 96% | [8] 63.9% | [9] 94.4%

C=CCn1c(SCC(=O)Nc2cccc(C(=O)/C=C/c3ccc(Cl)cc3)c2)nc2ccccc2c1=O
inactive: [1] 99.5% | [2] 86.2% | [3] 67.6% | [4] 96.4% | [5] 90.6% | [6] 76.8% | [7] 78% | [9] 94%

O=C(O)c1ccc(-n2cc(CNc3ccc(Cl)cc3)c(-c3ccc(F)cc3)n2)cc1
inactive: [1] 81.1% | [2] 99% | [3] 80.5% | [4] 119% | [5] 78.9% | [6] 83.8% | [7] 88.6% | [8] 91.8% | [9] 85.4%

Nc1n[nH]c2cccc(C#Cc3cccc(NC(=O)c4cccc(OC(F)(F)F)c4)c3)c12
inactive: [1] 91% | [2] 39.7% | [3] 26.9% | [4] 97.1% | [5] 31.7% | [6] 48.3% | [7] 56.4% | [9] 35.4%

CCN1C(=O)N(CC)C2SC(N/N=C/C=C/c3ccccc3OC)=NC21 (configuration not stated)
inactive: [1] 46.8% | [2] 28.6% | [3] 40.2% | [4] 52.1% | [5] 29.9% | [6] 46.7% | [8] 11.3% | [9] 16.9%

Cc1ccc(Cc2cnc(NC(=O)/C(C#N)=C/c3ccc(-c4ccc(Cl)cc4)o3)s2)cc1
inactive: [1] 92.7% | [2] 97.4% | [3] 90.1% | [4] 120% | [5] 97.4% | [6] 83.8% | [8] 98.4% | [9] 103%

CCOC(=O)c1c(Nc2ccccc2)nn2c(-c3ccc(Br)cc3)ccnc12
inactive: [1] 81.5% | [2] 68.3% | [3] 65.1% | [4] 90.6% | [5] 34% | [6] 57.6% | [8] 85.8% | [9] 87.6%

COc1cc(-c2nc(SCc3ccc(C)cc3)[nH]c(=O)c2C#N)ccc1OCc1ccccc1
inactive: [1] 107% | [2] 116% | [3] 91.8% | [4] 101% | [5] 105% | [6] 95.2% | [8] 116% | [9] 129%

O=C1Nc2ccc(Cl)cc2/C1=C/c1ccc(OCc2ccc(F)cc2)cc1
active: [8] -53.8%
inactive: [1] 90.9% | [2] 93.9% | [3] 86.4% | [4] 99% | [5] 103% | [6] 74.6% | [9] 93.4%

COc1ccc(-c2ccnc3c(C#N)c(Nc4ccccc4)nn23)cc1OC
inactive: [1] 98.9% | [2] 89.8% | [3] 67.9% | [4] 65.8% | [5] 86.4% | [6] 60.2% | [8] 93.8% | [9] 84.9%

C[C@@H]1C[C@H]2C(=O)OCC(NC(=O)[C@H](Cc3cc(F)cc(F)c3)NC(=O)Nc3ccc(Cl)cc3F)C(=O)N3CCC[C@H]3C(=O)N3CCCC[C@H]3C(=O)N[C@@H](C)C(=O)N2C1 (some centres not stated)
inactive: [1] 27.7% | [2] 18.2% | [3] 30% | [4] 52.8% | [5] 26% | [6] 21.5% | [8] 31.3% | [9] 33.2%

COc1cc(OC)c(S(N)(=O)=O)cc1C(=O)/C=C/c1ccccc1
inactive: [1] 77.2% | [2] 11.3% | [3] 33.8% | [4] 19.9% | [5] 27.7% | [6] 30.2% | [8] 15.1% | [9] 29.2%
